Assay results from PubChem BioAssay (Tox21).
Inconclusive results are not listed. Unmarked numbers belong to inactive results. Calls follow the shape of the full dose curve.

molecular target: Muscarinic acetylcholine receptor M1 (Homo sapiens) (UniProt P11229); assay: Cholinergic receptor muscarinic 1 (CHRM1) small molecule antagonists, cell-based qHTS assay (AID 1963588); conditions: CHRM1-CHO antagonist mode, calcium flux fluorescence; series mostly up to 61.5 µM; activity, negative = inhibition: at the top concentration; also: nearly all actives have a fitted effect of over 40% in size
Sequence (P11229 whole entry, looked up): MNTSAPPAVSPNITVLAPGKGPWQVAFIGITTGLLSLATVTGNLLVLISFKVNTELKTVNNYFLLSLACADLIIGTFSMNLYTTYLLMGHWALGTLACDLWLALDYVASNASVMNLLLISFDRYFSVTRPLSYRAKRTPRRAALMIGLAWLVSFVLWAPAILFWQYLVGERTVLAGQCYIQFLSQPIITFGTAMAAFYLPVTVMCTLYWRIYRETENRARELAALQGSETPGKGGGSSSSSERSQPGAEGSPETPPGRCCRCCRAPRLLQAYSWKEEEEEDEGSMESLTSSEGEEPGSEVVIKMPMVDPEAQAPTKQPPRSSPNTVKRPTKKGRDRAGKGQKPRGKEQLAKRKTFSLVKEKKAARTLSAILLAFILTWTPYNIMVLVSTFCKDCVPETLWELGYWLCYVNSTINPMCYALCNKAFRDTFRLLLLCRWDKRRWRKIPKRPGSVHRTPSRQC
Source text: National Center for Advancing Translational Sciences [NCATS]
Division of Preclinical Innovation [DPI]
U.S. Environmental Protection Agency [EPA]
National Institutes of Environmental Health Sciences [NIEHS]
National Toxicology Program [NTP]
U.S. Food and Drug Administration [FDA]
The CHRM1 is a muscarinic receptor. This receptor plays a crucial role in learning and memory processes and has long been identified as a promising therapeutic target for the improvement of cognitive decline in Alzheimer's disease (AD). The CHRM1-CHO cell line stably expressing human muscarinic acetylcholine receptor M1 (CHRM1) can be used for screening agonists and antagonists of interactions between CHRM1 and its ligands. The CHRM1-CHO Calcium Flux Assay is a homogeneous fluorescence-based assay for detecting the intracellular calcium level using FDSS kinetic plate reader system.
Tox21 Assay Protocol Summary:
CHRM1-CHO cells were dispensed at 1000 cells/3uL/well in 1536-well black-clear bottom plates using a Multidrop Dispenser. After the assay plates were incubated at a 37 C/5% CO2 incubator for 18 h, 3 uL of Dye Loading Buffer was transferred to the assay plate by a Flying Reagent Dispenser. The assay plates were incubated at 37 C for 1h. For antagonist mode, 23 nL of compounds dissolved in DMSO, positive controls or DMSO only was transferred to the assay plate by a pin tool. After 5 min incubation at room temperature, 1.5 uL of acetylcholine at 50nM was added to each well. The fluorescence intensity in the plates was measured using FDSS 7000EX kinetic plate reader for 3 min at 1 sec intervals. Each test compound was measured at 15 concentrations in three independent runs.
% is scaled to controls: 0 for no effect and ±100 for the full control effect.

Structure (SMILES)	activity, negative = inhibition
CCOC(=O)CC(CC(=O)OCC)(OC(C)=O)C(=O)OCC	0.0229%
COc1ccc(OC)c(N=Nc2c(O)ccc3ccccc23)c1	-16.5%
CC(C)(C)NCCNC(C)(C)C	9.86%
N=C1C=CC(=C(c2ccc(N)cc2)c2ccc(N)cc2)C=C1	-8.29%
COc1ccc(-c2cc(=O)c3c(O)cc(O[C@@H]4O[C@H](CO[C@@H]5O[C@@H](C)[C@H](O)[C@@H](O)[C@H]5O)[C@@H](O)[C@H](O)[C@H]4O)cc3o2)cc1O	0.0775% [at 28.3 µM]
CN1CCN(C2=Nc3ccccc3Oc3ccc(Cl)cc32)CC1	-11.5% [at 28.3 µM]
O=CCCc1ccccc1	29.2%
CO[Si](C)(OC)c1ccccc1	0%
CCCCCCC1CCCC(=O)O1 (stereo not given)	-10.5%
CN=C(NC#N)Nc1ccc(C2=NNC(=O)CC2C)cc1 (stereo not given)	9.05% [at 28.3 µM]
C=CC(C)(CCC=C(C)C)OC(=O)C(C)C (stereo not given)	3.59%
CCCCCCCCCCCCCCCCCCO	-16.2% [at 28.3 µM]
CCCCC(CC)(CO)CO	24%
COc1cc(C)ccc1C(C)C	-15.5%
c1ccc(CN(CC2=NCCN2)c2ccccc2)cc1	5.68% [at 28.3 µM]
Cn1c(=O)c2c(ncn2CC(=O)O)n(C)c1=O	-4.9% [at 28.3 µM]
OCCC(F)(F)C(F)(F)C(F)(F)C(F)(F)C(F)(F)C(F)(F)C(F)(F)C(F)(F)F	7.37%
Nc1nc(CC(=O)O)cs1	-19.5%
Cc1cc(CCCOc2c(C)cc(-c3noc(C(F)(F)F)n3)cc2C)on1	-1.17% [at 28.3 µM]
CC(NC(CCc1ccccc1)C(=O)O)C(=O)N1C(=O)N(C)CC1C(=O)O (stereo not given)	12.2% [at 28.3 µM]

Structure (SMILES)	activity, negative = inhibition
O=C(O)c1cccc(Cl)n1	5.56%
Nc1cc(C(F)(F)F)ccc1S	-7.43% [at 28.3 µM]
COc1ccccc1NC(=O)c1cc2ccccc2cc1O	8.77%
CC1=C(C)C(=O)C(CCCCC#CCCCC#CCO)=C(C)C1=O	5.16% [at 28.3 µM]
CCN(CCC#N)c1ccc(N=Nc2ccc([N+](=O)[O-])cc2)cc1	8.49%
CCCCCCCCCCCCS(=O)(=O)Cl	0.609% [at 12.6 µM]
O=C(O)CCC(=O)OC[C@@H](NC(=O)C(Cl)Cl)[C@H](O)c1ccc([N+](=O)[O-])cc1	17% [at 28.3 µM]
C[C@]12CCC(=O)C=C1CC[C@@H]1[C@@H]2CC[C@@]2(C)[C@H]1CC[C@]2(O)C(=O)CO	16.7% [at 28.3 µM]
O=S(=O)(O)c1ccc(O)c2ncccc12	6.99%
CCCCC(=O)O[C@]1(C(=O)CO)CC[C@H]2[C@@H]3CCC4=CC(=O)CC[C@]4(C)[C@H]3[C@@H](O)C[C@@]21C	1.65% [at 28.3 µM]
CCCCCCCC/C=C\CCCCCCCC(=O)OC	6.88%
CCCCOCCOC(=O)CCCCCCCCC(=O)OCCOCCCC	4.48%
CNC(=O)c1cnn(-c2nc(N)c3ncn([C@@H]4O[C@H](CO)[C@@H](O)[C@H]4O)c3n2)c1	5.69% [at 28.3 µM]
COc1cc(C(C)C)ccc1C	8.74% [at 12.6 µM]
Cc1cccc(N(C)C(=S)Oc2ccc3c(c2)CCC3)c1	-9.29% [at 28.3 µM]
NC(=O)C1(N2CCCCC2)CCN(CCCC(=O)c2ccc(F)cc2)CC1	-11.4% [at 28.3 µM]
Nc1cc(Cl)c(O)c(Cl)c1	1.87%
CN1CCOC(c2ccccc2)c2ccccc2C1 (stereo not given)	-21.3% [at 28.3 µM]
CC(=O)CC(=O)Nc1ccc(C)cc1C	-11.7%
CC(C)[N+](C)(C)CC(O)COc1cccc2ccccc12 (stereo not given)	-5.18% [at 28.3 µM]
